Data on 86 sequences can be found in PMC10668032, “Altered binding affinity of SIX1-Q177R correlates with enhanced WNT5A and WNT pathway effector expression in Wilms tumor”.

Whole data set: some 33,000 sequences, median “e-score” near -0.053, cut for the highest 2% near 0.38. What follows is part of a selection rich in the highest values, with near analogues and random picks from the rest.

The target in the assay is T1, SIX1 homeodomain (reference allele) (human, UniProt Q15475 108-198).
T1 sequence: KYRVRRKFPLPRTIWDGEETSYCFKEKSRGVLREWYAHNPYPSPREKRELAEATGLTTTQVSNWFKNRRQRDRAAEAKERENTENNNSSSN
The assay is described as follows: universal protein binding microarray; Universal all-10-mer PBM (8x60K, AMADID 030236), 300 nM GST-tagged protein, Alexa Fluor 488 anti-GST; buffer, salt, pH and temperature not stated (as in Berger); high values mean tight binding. As to conditions: protein: ivt; tags: N-terminal GST; dsDNA, one strand shown. An outline of the steps:
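Duplicate protein binding microarrays (universal 'all 10-mer', 8×60K format) were incubated with GST-tagged homeodomains at 300 nM final concentration. Binding was quantified as 8-mer E-scores with the Universal PBM Analysis Suite.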
As to AGCGTATC, the binding signal worked out at 0.411 ± 0.0267 E-score.
Consider CTAGATAC, for which the binding signal was determined as 0.349 ± 0.00583 E-score.
In the case of ACGACACC, the binding signal worked out at 0.432 ± 0.024 E-score.
Regarding GGAATACC, the binding signal stood at 0.295 ± 0.024 E-score.
Consider GTGTCCAA, for which the binding signal turned out to be 0.221 ± 0.057 E-score.
With ATCCCTGA, the binding signal is 0.272 ± 0.0262 E-score.
Next, GAATATCA: 0.366 ± 0.0771 E-score; GATACAGA: 0.268 ± 0.0783 E-score; ATACACCC: 0.391 ± 0.00614 E-score.
Take CGTGATAG: the binding signal came to 0.244 ± 0.00391 E-score.
Next, CTGAGACC: 0.261 ± 0.00696 E-score; TACTGCAA: 0.163 ± 0.0382 E-score.
In the case of CCCGGGTA it was 0.228 ± 0.0421 E-score; in that of CGATAGCA, 0.206 ± 0.0373 E-score.
Next, CATATCTC: 0.342 ± 0.0177 E-score; CCTATCAC: 0.387 ± 0.0097 E-score; ACCCGACA: 0.239 ± 0.0574 E-score.
Regarding AGATCAAA, the binding signal is 0.188 ± 0.0637 E-score.
Next, GCGATCAC: 0.354 ± 0.0376 E-score; ATCCGAAC: 0.278 ± 0.0321 E-score; ACCGATGA: 0.17 ± 0.0208 E-score.
Next, AGGATAAA: 0.16 ± 0.041 E-score; CTATCGCA: 0.186 ± 0.0165 E-score.
In the case of GATCAGCC, the binding signal amounted to 0.293 ± 0.0341 E-score.
Next, AGATACAG: 0.246 ± 0.0181 E-score; AATATGCC: 0.16 ± 0.0322 E-score.
Turning to GGGTGAGA, the binding signal worked out at 0.172 ± 0.0545 E-score.
Take CCACTATC: the binding signal is 0.227 ± 0.0482 E-score.
In the case of AGACCATA it was 0.19 ± 0.0814 E-score; in that of ATACGAAA, 0.226 ± 0.0116 E-score.
As to TAACCCGA, the binding signal came out at 0.213 ± 0.0195 E-score.
Consider GCATAATA, for which the binding signal is 0.187 E-score.
As for AGGTATGA, the binding signal was 0.242 ± 0.0289 E-score.
On to AGATCGAT, for which the binding signal came out at 0.345 ± 0.0116 E-score.
Regarding ATCCTGCC, the binding signal was found to be 0.175 ± 0.00513 E-score.
Turning to GATACGGC, the binding signal was 0.4543 ± 0.00163 E-score.
In the case of ACCTATCC it was 0.262 ± 0.0365 E-score; in that of TACCGCGA, 0.25 ± 0.0197 E-score; in that of GTTCGATA, 0.324 ± 0.0131 E-score.
CTAGGATA: the binding signal stood at 0.356 ± 0.00923 E-score.
Next, AGAACATA: 0.152 ± 0.0261 E-score.
Turning to ATCAGTTA, the binding signal was found to be 0.182 ± 0.0174 E-score.
In the case of TACATGTA it was 0.176 ± 0.041 E-score; in that of CGTGTCAC, 0.1957 ± 0.000728 E-score; in that of CATAATCC, 0.3 ± 0.0272 E-score.
Take AGATTAAT: the binding signal came to 0.2 ± 0.0731 E-score.
In the case of GTCTACAC it was 0.152 ± 0.0214 E-score.
Next, AATATCAA: 0.225 ± 0.165 E-score; ATCTCATG: 0.197 ± 0.0118 E-score.
Next, ACTAGATC: 0.181 ± 0.003 E-score; TACCTCGA: 0.159 ± 0.0128 E-score; GATACCCC: 0.4957 ± 0.00126 E-score.
In the case of ACACCGGA, the binding signal was 0.364 ± 0.0193 E-score.
Turning to ATACTTAC, the binding signal stood at 0.218 ± 0.0954 E-score.
Next, GGTATTTA: 0.191 ± 0.035 E-score.
Next, ATCTCTCC: 0.184 ± 0.128 E-score.
TATCCTGA: the binding signal came to 0.382 ± 0.0186 E-score.
In the case of CCGAAACC it was 0.185 ± 0.0211 E-score; in that of ATCTACAG, 0.152 ± 0.023 E-score; in that of ATTATCCC, 0.274 ± 0.0711 E-score.
In the case of ATACCTGA it was 0.3668 ± 0.00206 E-score; in that of ATGACACC, 0.4711 ± 0.00199 E-score; in that of ATACGGTC, 0.256 ± 0.0328 E-score.
Next, TATGCATA: 0.202 ± 0.0575 E-score; AGTATACA: 0.294 ± 0.0103 E-score.
Turning to AGAGCGAT, the binding signal amounted to 0.159 ± 0.0536 E-score.
Take ACTCGGGG: the binding signal worked out at 0.212 ± 0.0491 E-score.
Next, ATACACCG: 0.398 ± 0.0351 E-score.
On to GCATGATA, for which the binding signal came to 0.4269 ± 0.00375 E-score.
Consider GGTATCGA, for which the binding signal came to 0.463 ± 0.00936 E-score.
Next, TATACCCA: 0.401 ± 0.0193 E-score; CGCGTATA: 0.232 ± 0.0592 E-score.
In the case of GATACCGA it was 0.4164 ± 0.00268 E-score; in that of CGAATCCA, 0.1647 ± 0.00129 E-score.
Next, ATACGTGG: 0.272 ± 0.04 E-score.
Turning to CTATCGTC, the binding signal was 0.163 ± 0.0581 E-score.
In the case of ATACGCTC it was 0.245 ± 0.0572 E-score; in that of ATGATCTG, 0.355 ± 0.0221 E-score.
In the case of TACCCCTA it was 0.34 ± 0.00513 E-score.
In the case of GAATCCCC it was 0.23 ± 0.0451 E-score.
Take CCGGATAC: the binding signal was 0.4414 ± 0.00339 E-score.
Next, ATCTCCGA: 0.258 ± 0.0265 E-score; TCATATGA: 0.303 ± 0.0253 E-score.
On to ACAGGGTA, for which the binding signal stood at 0.267 ± 0.0137 E-score.
Next, ACGGTGTC: 0.437 ± 0.0187 E-score; GATCCGCA: 0.411 ± 0.0362 E-score.
